Source: the antibiotic and cytotoxicity screens of Wong et al. (2023)
Hit rate of the full screen: of about 39,000 compounds, about 3,300 (8.5%) were called active. Only a selection was taken, and actives are over-represented in it overall.

test system: HepG2; test: cytotoxicity call (relative viability < 0.9); conditions: 10 µM

Row | SMILES | cytotoxicity call
1 | CC(C)NC(=O)N(C)C[C@@H]1Oc2c(NS(=O)(=O)c3ccc(F)cc3)cccc2C(=O)N([C@H](C)CO)C[C@@H]1C | inactive
2 | C[C@@H]1CN([C@@H](C)CO)C(=O)c2cc(NS(=O)(=O)c3ccc(F)cc3)ccc2O[C@@H](C)CCCCO[C@@H]1CN(C)C(=O)Nc1ccc(C(F)(F)F)cc1 | active
3 | C[C@@H]1CN([C@H](C)CO)C(=O)c2cc(NC(=O)Nc3ccc(C(F)(F)F)cc3)ccc2O[C@H]1CN(C)Cc1ccc(C(F)(F)F)cc1 | active
4 | COc1cc(C=CC(=O)O)cc(OC)c1O | inactive
5 | COc1ccc(S(=O)(=O)Nc2ccc3c(c2)C(=O)N([C@H](C)CO)C[C@H](C)[C@@H](CN(C)C(=O)Nc2c(C)noc2C)OCCCC[C@@H](C)O3)cc1 | inactive
6 | COc1cccc(S(=O)(=O)N(C)C[C@@H]2Oc3c(NC(=O)Nc4cccc5ccccc45)cccc3C(=O)N([C@@H](C)CO)C[C@H]2C)c1 | active
7 | CN(CCCCCCCCCCN(C)C(=O)Oc1cccc([N+](C)(C)C)c1)C(=O)Oc1cccc([N+](C)(C)C)c1 | inactive
8 | C[C@@H]1CN([C@H](C)CO)C(=O)c2c(c3ccccc3n2C)-c2ccccc2CO[C@H]1CN(C)Cc1cccc(O)c1 | inactive
9 | Cc1noc(C)c1S(=O)(=O)N(C)C[C@H]1Oc2c(NS(=O)(=O)c3cn(C)cn3)cccc2C(=O)N([C@@H](C)CO)C[C@H]1C | inactive
10 | C[C@H](CO)N1C[C@H](C)[C@@H](CN(C)S(=O)(=O)c2cn(C)cn2)Oc2c(NC(=O)CCCN(C)C)cccc2C1=O | inactive
11 | C[C@H]1CCCCO[C@@H](CN(C)Cc2ccc3c(c2)OCO3)[C@@H](C)CN([C@@H](C)CO)C(=O)c2cc(NC(=O)Nc3ccc4c(c3)OCO4)ccc2O1 | inactive
12 | C[C@H](CO)N1C[C@H](C)[C@H](CN(C)C(=O)Nc2cccc3ccccc23)OCCCC[C@H](C)Oc2ccc(NC(=O)C3CCCCC3)cc2C1=O | active
13 | COc1cc(C=CC(=O)N2CCCCCCC2)cc(OC)c1OC | inactive
14 | Cc1noc(C)c1S(=O)(=O)Nc1ccc2c(c1)C(=O)N([C@@H](C)CO)C[C@@H](C)[C@H](CN(C)S(=O)(=O)c1cn(C)cn1)OCCCC[C@@H](C)O2 | inactive
15 | C[C@@H]1CCCCO[C@@H](CN(C)S(=O)(=O)c2ccc(F)cc2)[C@@H](C)CN([C@H](C)CO)C(=O)c2cc(NS(C)(=O)=O)ccc2O1 | inactive
16 | C[C@@H]1CN([C@@H](C)CO)C(=O)c2cc(NC(=O)CCC(F)(F)F)ccc2O[C@@H](C)CCCCO[C@H]1CN(C)S(=O)(=O)c1ccc(Cl)cc1 | inactive
17 | C[C@@H]1CN([C@H](C)CO)C(=O)c2cccc(NS(C)(=O)=O)c2O[C@H]1CN(C)Cc1ccc(C(=O)Nc2ccccc2N)cc1 | inactive
18 | C[C@H](NC(=O)C[C@H]1C[C@H]2c3cc(NC(=O)Nc4ccc(C(F)(F)F)cc4)ccc3O[C@H]2[C@@H](CO)O1)c1ccccc1 | inactive
19 | Cc1ccc(S(=O)(=O)N(C)C[C@@H]2OCCCC[C@@H](C)Oc3ccc(NC(=O)CCC(F)(F)F)cc3C(=O)N([C@H](C)CO)C[C@H]2C)cc1 | inactive
20 | CN1CCN(C(=O)C[C@H]2CC[C@@H]3[C@H](COC[C@@H](O)CN3Cc3ccc4c(c3)OCO4)O2)CC1 | inactive
21 | C[C@@H]1CCCCO[C@H](CN(C)C(=O)Nc2ccc(C(F)(F)F)cc2)[C@H](C)CN([C@@H](C)CO)C(=O)c2cc(NS(=O)(=O)c3ccc(Cl)cc3)ccc2O1 | inactive
22 | COc1ccc(CN(C)C[C@H]2Oc3ccc(NC(=O)CCCCCC(=O)Nc4ccccc4N)cc3C(=O)N([C@H](C)CO)C[C@H]2C)cc1 | inactive
